The text below walks through data of PubChem BioAssay (NCATS).

Experiment [1] can be described thus: Quantitative high throughput screen for delayed death inhibitors of the malarial parasite plastid, 48 hour incubation (AID 488752). Note: % is set by controls: 0 for no effect and ±100 for the full control effect; nearly all actives have a fitted effect of over 65% in size. The method in brief:
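First, compound was pinned into RPMI 1640 medium containing 0.5% Albumax. Next, reporter-parasite-infected erythrocytes were added to 2% hematocrit and 0.1% parasitemia. After 48 h at 37 C under 5% CO2, luciferase detection reagent was added and luminescence read.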

In experiment [2] the target is Thioredoxin reductase 1, cytoplasmic (Rattus norvegicus) (UniProt O89049). In words: qHTS Assay for Substrates of Mammalian Selenoprotein Thioredoxin Reductase 1 (TrxR1) (AID 488772).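 Note: series mostly up to about 57 µM; 0% is about no effect; a drop in NADPH fluorescence below the no-compound background marks a TrxR1 substrate.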 The method in brief:
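In this dual-purpose format, potential substrates are identified from the first fluorescence read after selenite addition, not from the 8-minute delta. Rat enzyme is preincubated with NADPH and then with compound at ~22 deg C.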

For experiment [3] the target is unchanged. Put plainly: qHTS Assay for Inhibitors of Mammalian Selenoprotein Thioredoxin Reductase 1 (TrxR1) (AID 488773). Note: nearly all actives have a fitted effect of over 40% in size. Note: potency is the fitted concentration of half-maximal effect. Particulars: Potency: inhibition. The method in brief: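 Inhibition is scored from the loss of NADPH fluorescence between first and last reads of an 8-min kinetic run. Selenite (400 uM) was the substrate, added after 15 min compound preincubation at room temperature.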

Experiment [4] addresses Flap endonuclease 1 (Homo sapiens) (UniProt P39748). In words: qHTS Validation Assay for the Inhibitors of Human Flap endonuclease 1 (FEN1) (AID 488816). Note: % is set by controls: 0 for no effect and ±100 for the full control effect. The method in brief: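 Steps: add FEN1 (10 nM reagent) or buffer only; pin compounds; hold 15 min at room temperature; start with substrate, 50 nM final; read at 0 and 15 min; correct, normalize and fit a four-parameter Hill curve.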

For experiment [5], the target named is M-phase phosphoprotein 8 (Homo sapiens) (UniProt Q99549). In words: qHTS Validation Assay for Inhibitors for MPP8 Chromodomain Interactions with Methylated Histone Tails (AID 488949). Note: nearly all actives have a fitted effect of over 55% in size. Note: potency is the fitted concentration of half-maximal effect. The essentials: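 AlphaScreen read-out: streptavidin donor and nickel chelate acceptor beads (final 10 ug/mL), 30 min in the dark at RT. Complex of 50 nM MPP8 and 50 nM b-H3(1-18)K9me3 peptide had been exposed to compounds for 30 min beforehand.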

The target in experiment [6] is Chromobox protein homolog 1 (Homo sapiens) (UniProt P83916). In words: qHTS Validation Assay for Inhibitors of HP1-beta Chromodomain Interactions with Methylated Histone Tails (AID 488953). Note: nearly all actives have a fitted effect of over 50% in size. Note: potency is the fitted concentration of half-maximal effect. The method in brief: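 Disruption of preformed HP1-beta:H3K9me3 peptide complexes (both 50 nM, PBS pH 7.4 with 0.01% Tween-20) is measured by AlphaScreen after 30 min compound exposure at room temperature, using streptavidin donor and nickel chelate acceptor beads at 10 ug/mL final.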

Experiment [7] has as its target Methanococcus maripaludis chaperonin (MmCpn) (UniProt Q6LX38). In words: High-Throughput Screening for Modulators of Cytosolic Chaperonin Activity: MmCpn Primary Screen (AID 488978).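 Note: 50 nM MmCpn enzyme hydrolysing 30 µM ATP at 37 °C; 0% is about no effect.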 The method in brief:
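ADP formation read by HTRF Transcreener, 665/590 nm emission after 320 nm excitation. Enzyme: archaeal chaperonin at 50 nM final; substrate ATP 30 uM final; 10 min, 37C, after 5 min compound preincubation at RT.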

For experiment [8], the target named is Transient receptor potential cation channel subfamily V member 1 (Homo sapiens) (UniProt Q8NER1). In words: HTS Assay for Compounds that Act as Enhancers of the Vanilloid Receptor 1 (AID 488979). Note: 0% is about no effect. The essentials: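 TRPV1-expressing cells loaded with Fluo-8 calcium dye; compounds added and calcium influx read kinetically for 3 min (agonist phase), then capsaicin at EC20 added and read 2 min more for enhancement. Fluorescence ex 480/em 520 nm.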

For experiment [9], the target named is D(1A) dopamine receptor (Homo sapiens) (UniProt P21728). In words: HTS Assay for Allosteric Agonists of the Human D1 Dopamine Receptor: Primary Screen for Agonists (AID 488981). Note: 0% is about no effect. The essentials:
(§1)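 Tetracycline-induced HEK293 T-REx cells force-coupled to calcium signalling were incubated overnight at 30 C and dye-loaded at room temperature. Calcium flux over 180 s after compound addition flagged agonists; a further 180 s read after EC20 dopamine flagged potentiators.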

Experiment [10] has the same target. In words: HTS Assay for Allosteric Agonists of the Human D1 Dopamine Receptor: Primary Screen for Potentiators (AID 488982). Note: 0% is about no effect. The essentials: as §1
Experiment [11] has the same target. Put plainly: HTS Assay for Allosteric Agonists of the Human D1 Dopamine Receptor: Primary Screen for Antagonists (AID 488983).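 Note: calcium flux response to an EC80 dopamine challenge measured with no-wash dye; % is set by controls: 0 for no effect and ±100 for the full control effect; nearly all actives have a fitted effect of over 65% in size.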 The essentials: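 Kinetic fluorescence at 1 cycle/sec tracked intracellular calcium in force-coupled, tetracycline-inducible HEK293 T-REx D1 cells. Loss of response to an EC80 dopamine dose, given 180 s after compound, marked antagonists.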

The target of experiment [12] is ATP-dependent 6-phosphofructokinase (Trypanosoma brucei brucei) (UniProt O15648). Put plainly: qHTS Assay to Find Inhibitors of T. brucei phosphofructokinase: hit validation (AID 492961). Note: potency is the fitted concentration of half-maximal effect. The method in brief: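 Percent activity derived from corrected luminescence, normalized between 0x and 1x enzyme controls, then fitted to concentration-response curves. Conditions: 1.25 nM PFK, 0.1 mM ATP, 0.5 mM F6P, 45 min RT.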

The target in experiment [13] is ATPase family AAA domain-containing protein 5 (Homo sapiens) (UniProt Q96QE3). In words: Validation screen for small molecules that inhibit ELG1-dependent DNA repair in human embryonic kidney (HEK293T) cells expressing luciferase-tagged ELG1 (AID 493107).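 Note: cells co-treated with the DNA-damaging agent 5-fluorouridine alongside compound; series mostly up to about 46 µM; % is set by controls: 0 for no effect and ±100 for the full control effect; inhibitors lower the ELG1-luciferase luminescence signal; nearly all actives have a fitted effect of over 70% in size.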 The method in brief: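 Cells are dispensed in 1536-well format, then 5-fluorouridine and compound are pinned in. After a 16 hr incubation at 37 °C and 5% CO2, ONE-Glo is added and luciferase measured on a CCD imager.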

A short description of experiment [14]: qHTS for Inhibitors of Cell Surface uPA Generation: Validation Assay (AID 493164).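 Note: RAW 264.7 macrophage cells exposed to compound for 18 h; 0% is about no effect.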 The method in brief: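 ATP-Lite luminescence read-out: ATP remains high when uPA activity-dependent LF translocation into the cytoplasm is blocked. RAW 264.7 cells, 18 h compound exposure at 37 C; 7-point titration, 2.45 nM to 38.3 uM final.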
Experiment [15] can be described thus: Validation screen for small molecules that induce genotoxicity in human embryonic kidney (HEK293T) cells expressing luciferase-tagged ELG1 (AID 493106). Note: 0% is about no effect. The essentials:
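Cells were dispensed at 2,000 per well, then 23 nL compound or DMSO was pinned in. After 16 hr at 37 °C and 5% CO2, ONE-Glo reagent was added. Luciferase activity was measured following 30 min at room temperature.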

Experiment [16] concerns the target Thyrotropin-releasing hormone receptor (Homo sapiens) (UniProt P34981). Put plainly: qHTS for Small Molecule Agonists and Allosteric Enhancers of Human TRH Receptor: Validation Screen for Agonists (AID 493127;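 active = calcium activation more than 3 SD above the typical response in the agonist read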;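 note: intracellular calcium rise by fluo-8 fluorescence before TRH EC20 addition; 0% is about no effect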). As to conditions: TRH receptor agonist cell assay; at 2 µM; stronger effect = higher value. The essentials: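 Compounds are added by online pintool to dye-loaded TRHR cells while fluorescence is recorded every second. A rise in calcium signal during the agonist read marks activation; a later 10 nM TRH addition (EC20) serves the separate enhancer mode.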

A short description of experiment [17]: Nrf2 qHTS screen for inhibitors: Validation (AID 493153; active = well fitted inhibition curve with a large enough effect in the main read-out, with a control signal flat, not every such curve was filed as active). As to conditions: Potency: luciferase luminescence; viability change: measured here: cytotoxicity max response. The essentials:
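A549 ARE_Fluc, 5% FBS OPTI-MEM; cpd titration, 18-24 h, 37°C/5% CO2. Read 1: CellTiter-Fluor (Ex 405/Em 525), cytotox. Read 2: luciferase lum, Nrf2 activity.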

Experiment [18] concerns the target Thyrotropin receptor (Homo sapiens) (UniProt P16473). In words: qHTS Assay for Antagonists of the Thyroid Stimulating Hormone Receptor (AID 488980). Note: series mostly up to about 58 µM; 0% is about no effect. The method in brief: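 TSHR-HEK293 cells; 70 uM RO 20-1724 PDE inhibitor; compound + EC80 TSH (4 nM final); anti-cAMP cryptate antibody/cAMP-d2 in lysis buffer, 30 min RT; HTRF 665/620 nm read.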

Values joined by “and” are separate entries in the source; they are usually repeats but may differ in a detail not shown here. Identical values can stand only once. Inconclusive results are not listed. Active and inactive are the calls of the source. Unless noted, calls come from the whole dose curve; as a rule, active = well fitted curve in the direction sought with a large enough effect; inconclusive = small, poorly fitted or top-dose-only effect, or another doubt; inactive = no such curve, though single readings can be large; an effect the other way counts as inactive or inconclusive.

Sequence of M-phase phosphoprotein 8 (Homo sapiens) (Q99549 whole entry, looked up): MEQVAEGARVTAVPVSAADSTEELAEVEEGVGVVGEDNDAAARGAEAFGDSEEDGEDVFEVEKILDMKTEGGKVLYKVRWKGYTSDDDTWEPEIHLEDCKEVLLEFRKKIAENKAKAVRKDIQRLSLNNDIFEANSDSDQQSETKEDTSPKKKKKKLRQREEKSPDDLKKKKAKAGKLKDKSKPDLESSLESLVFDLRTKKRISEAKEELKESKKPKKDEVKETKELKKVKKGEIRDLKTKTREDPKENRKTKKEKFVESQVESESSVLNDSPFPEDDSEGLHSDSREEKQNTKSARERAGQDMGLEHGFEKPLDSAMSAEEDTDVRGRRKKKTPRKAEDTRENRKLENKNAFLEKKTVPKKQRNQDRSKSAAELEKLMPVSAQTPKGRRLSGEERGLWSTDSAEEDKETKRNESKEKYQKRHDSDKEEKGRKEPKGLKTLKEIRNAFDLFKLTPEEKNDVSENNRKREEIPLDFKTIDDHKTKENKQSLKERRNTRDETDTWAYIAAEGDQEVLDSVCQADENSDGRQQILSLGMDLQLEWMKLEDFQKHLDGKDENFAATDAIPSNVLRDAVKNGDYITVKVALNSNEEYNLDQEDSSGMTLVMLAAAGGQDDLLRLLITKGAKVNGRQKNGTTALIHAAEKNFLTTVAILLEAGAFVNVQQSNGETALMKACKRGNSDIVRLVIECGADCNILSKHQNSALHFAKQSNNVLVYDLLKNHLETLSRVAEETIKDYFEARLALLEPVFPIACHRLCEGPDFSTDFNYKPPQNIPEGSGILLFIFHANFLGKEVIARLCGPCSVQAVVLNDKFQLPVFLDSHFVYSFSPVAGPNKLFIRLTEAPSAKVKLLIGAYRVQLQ
Sequence of Thioredoxin reductase 1, cytoplasmic (Rattus norvegicus) (O89049 whole entry, looked up): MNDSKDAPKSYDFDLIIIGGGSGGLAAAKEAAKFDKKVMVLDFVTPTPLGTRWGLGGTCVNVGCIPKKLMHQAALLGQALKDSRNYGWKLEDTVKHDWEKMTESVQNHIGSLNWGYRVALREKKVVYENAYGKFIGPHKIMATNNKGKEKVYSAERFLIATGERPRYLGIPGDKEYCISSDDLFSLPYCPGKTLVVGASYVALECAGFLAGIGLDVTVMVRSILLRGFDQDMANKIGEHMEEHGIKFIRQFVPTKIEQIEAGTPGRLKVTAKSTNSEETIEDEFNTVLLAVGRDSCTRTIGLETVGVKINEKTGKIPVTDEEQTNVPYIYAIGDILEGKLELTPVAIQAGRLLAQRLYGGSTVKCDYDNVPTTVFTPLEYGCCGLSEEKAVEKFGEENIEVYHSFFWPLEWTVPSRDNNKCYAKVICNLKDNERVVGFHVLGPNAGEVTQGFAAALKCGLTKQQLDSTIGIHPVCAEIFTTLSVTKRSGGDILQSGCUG
Sequence of Chromobox protein homolog 1 (Homo sapiens) (P83916 whole entry, looked up): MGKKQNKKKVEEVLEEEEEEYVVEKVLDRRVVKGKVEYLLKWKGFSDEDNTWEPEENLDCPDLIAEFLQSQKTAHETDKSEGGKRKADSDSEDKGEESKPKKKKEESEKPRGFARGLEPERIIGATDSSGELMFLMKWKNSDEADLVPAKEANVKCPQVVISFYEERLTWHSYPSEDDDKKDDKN
Sequence of Thyrotropin-releasing hormone receptor (Homo sapiens) (P34981 whole entry, looked up): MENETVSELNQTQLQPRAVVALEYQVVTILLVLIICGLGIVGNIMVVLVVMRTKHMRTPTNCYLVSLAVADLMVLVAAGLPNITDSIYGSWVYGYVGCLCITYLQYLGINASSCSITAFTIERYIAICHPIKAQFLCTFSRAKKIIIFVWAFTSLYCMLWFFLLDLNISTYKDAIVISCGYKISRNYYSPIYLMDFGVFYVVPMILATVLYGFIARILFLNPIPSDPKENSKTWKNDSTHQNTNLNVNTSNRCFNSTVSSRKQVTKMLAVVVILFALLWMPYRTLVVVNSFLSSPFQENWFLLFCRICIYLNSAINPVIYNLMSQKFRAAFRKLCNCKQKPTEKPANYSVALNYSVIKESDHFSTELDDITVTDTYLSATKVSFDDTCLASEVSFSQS
Sequence of Flap endonuclease 1 (Homo sapiens) (P39748 whole entry, looked up): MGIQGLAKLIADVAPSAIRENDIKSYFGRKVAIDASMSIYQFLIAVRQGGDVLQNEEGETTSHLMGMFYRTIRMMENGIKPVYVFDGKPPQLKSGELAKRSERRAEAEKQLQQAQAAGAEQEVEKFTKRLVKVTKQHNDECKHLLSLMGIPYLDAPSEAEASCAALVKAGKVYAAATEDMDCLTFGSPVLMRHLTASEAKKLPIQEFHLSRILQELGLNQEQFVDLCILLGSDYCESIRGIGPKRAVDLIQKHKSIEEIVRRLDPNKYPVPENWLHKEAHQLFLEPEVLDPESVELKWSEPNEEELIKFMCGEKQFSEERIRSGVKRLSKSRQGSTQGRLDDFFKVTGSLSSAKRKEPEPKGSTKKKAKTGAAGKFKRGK
Sequence of Thyrotropin receptor (Homo sapiens) (P16473 whole entry, looked up): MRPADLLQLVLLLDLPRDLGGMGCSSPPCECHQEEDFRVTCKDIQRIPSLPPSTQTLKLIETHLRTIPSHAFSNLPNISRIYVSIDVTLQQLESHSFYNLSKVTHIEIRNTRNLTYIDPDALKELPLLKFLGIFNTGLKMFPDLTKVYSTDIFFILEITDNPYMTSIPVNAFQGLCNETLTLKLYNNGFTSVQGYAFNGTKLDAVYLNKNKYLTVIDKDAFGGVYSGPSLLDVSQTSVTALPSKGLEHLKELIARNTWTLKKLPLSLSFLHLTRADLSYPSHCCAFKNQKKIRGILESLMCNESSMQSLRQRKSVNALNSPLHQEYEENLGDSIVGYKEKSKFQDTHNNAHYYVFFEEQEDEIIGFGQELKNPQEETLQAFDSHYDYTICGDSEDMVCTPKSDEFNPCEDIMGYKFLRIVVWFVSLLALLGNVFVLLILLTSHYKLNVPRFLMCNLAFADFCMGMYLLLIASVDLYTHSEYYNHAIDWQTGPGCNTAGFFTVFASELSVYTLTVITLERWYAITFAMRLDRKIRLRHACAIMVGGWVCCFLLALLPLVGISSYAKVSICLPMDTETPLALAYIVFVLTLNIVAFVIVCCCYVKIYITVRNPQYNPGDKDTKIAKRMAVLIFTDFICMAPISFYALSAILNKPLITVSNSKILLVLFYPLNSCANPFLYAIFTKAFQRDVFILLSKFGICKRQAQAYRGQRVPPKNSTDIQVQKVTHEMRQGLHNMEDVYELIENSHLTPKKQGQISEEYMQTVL
Sequence of ATPase family AAA domain-containing protein 5 (Homo sapiens) (Q96QE3 whole entry, looked up, the tested form may be a part): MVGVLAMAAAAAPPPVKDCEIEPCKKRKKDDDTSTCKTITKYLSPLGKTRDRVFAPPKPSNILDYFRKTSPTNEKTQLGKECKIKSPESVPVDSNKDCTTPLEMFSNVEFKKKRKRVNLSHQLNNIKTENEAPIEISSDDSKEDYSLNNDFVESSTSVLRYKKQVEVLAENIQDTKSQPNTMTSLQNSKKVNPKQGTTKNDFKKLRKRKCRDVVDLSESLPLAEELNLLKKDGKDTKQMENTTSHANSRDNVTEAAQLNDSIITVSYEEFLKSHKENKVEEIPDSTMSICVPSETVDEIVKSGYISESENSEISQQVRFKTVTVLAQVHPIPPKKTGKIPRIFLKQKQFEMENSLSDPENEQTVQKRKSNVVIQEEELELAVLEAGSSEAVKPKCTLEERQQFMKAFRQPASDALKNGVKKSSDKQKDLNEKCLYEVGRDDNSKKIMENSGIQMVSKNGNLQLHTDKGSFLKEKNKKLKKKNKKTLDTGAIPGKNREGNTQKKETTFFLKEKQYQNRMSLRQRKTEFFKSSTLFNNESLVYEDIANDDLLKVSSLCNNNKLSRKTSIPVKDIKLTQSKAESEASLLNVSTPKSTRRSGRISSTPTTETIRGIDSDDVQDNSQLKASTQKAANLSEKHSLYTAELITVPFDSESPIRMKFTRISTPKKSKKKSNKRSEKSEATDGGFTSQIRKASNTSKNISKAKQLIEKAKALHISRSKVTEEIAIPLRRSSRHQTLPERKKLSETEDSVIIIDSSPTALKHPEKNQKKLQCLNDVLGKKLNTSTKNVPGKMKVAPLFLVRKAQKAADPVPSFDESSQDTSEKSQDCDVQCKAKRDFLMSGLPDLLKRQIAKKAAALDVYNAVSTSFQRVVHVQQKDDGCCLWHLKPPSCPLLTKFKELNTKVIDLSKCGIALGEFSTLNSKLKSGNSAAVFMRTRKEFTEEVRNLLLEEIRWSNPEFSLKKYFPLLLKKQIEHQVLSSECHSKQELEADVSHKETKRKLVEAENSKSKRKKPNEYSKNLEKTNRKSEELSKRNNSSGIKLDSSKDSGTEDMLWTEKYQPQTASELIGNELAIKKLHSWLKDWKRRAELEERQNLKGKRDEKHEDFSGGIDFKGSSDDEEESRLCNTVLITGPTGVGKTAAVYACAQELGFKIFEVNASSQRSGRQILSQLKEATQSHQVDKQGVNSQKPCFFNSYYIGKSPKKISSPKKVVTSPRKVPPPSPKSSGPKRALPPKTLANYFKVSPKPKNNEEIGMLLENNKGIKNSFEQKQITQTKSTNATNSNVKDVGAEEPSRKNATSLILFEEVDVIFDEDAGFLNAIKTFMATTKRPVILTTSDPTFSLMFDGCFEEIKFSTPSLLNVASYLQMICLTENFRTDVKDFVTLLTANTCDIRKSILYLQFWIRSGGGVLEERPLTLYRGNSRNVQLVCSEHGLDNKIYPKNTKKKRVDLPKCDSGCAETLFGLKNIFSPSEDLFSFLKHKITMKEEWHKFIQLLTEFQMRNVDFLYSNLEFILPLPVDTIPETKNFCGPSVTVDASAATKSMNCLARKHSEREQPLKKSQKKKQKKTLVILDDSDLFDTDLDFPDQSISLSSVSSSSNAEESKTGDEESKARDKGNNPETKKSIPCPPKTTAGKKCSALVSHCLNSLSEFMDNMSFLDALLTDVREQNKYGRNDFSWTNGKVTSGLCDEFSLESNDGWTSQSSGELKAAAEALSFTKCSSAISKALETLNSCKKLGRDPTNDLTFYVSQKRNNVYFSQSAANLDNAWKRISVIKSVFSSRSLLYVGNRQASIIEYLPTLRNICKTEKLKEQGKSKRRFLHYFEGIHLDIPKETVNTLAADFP

Turning to `c1ccc2cc(CC3=NCCN3)ccc2c1`, the Potency result in experiment [1], in experiment [3], in experiment [4], in [5], in experiment [6] and in [9] was “inactive” each time. Also, the Potency entry in [10], in experiment [11], in [12] and in experiment [13] was “inactive” each time. The outcome in [2], in experiment [7], in experiment [8] and in experiment [14] was inactive.
For `Nc1ccc(CCN2CCN(c3cccc(C(F)(F)F)c3)CC2)cc1`, the Potency result in experiment [1], in [3], in experiment [4], in experiment [5], in [9] and in [10] was “inactive” each time. Also, the Potency entry in [15], in experiment [13] and in [17] was “inactive” each time. Moreover, the result in experiment [2], in [7], in [8] and in [14] was inactive. The activation in [16] is 2.19% (inactive). The viability change in experiment [17] was 0.0372%.
As for `CN(N=O)c1cc(O)ccc1O`, the Potency entry in experiment [1], in [9], in [10], in experiment [11] and in experiment [13] was “inactive” each time. Further, the outcome in experiment [2], in [7], in [8] and in experiment [14] was inactive. Besides, the Potency in experiment [3] is 0.752 µM (active); in [5], 8.91 µM (active). Further, in [16], the activation was -2.69% (inactive).
For the compound `O=c1c2ccccc2[se]n1-c1ccccc1`, the outcome in [2], in [7], in experiment [18] and in [14] was inactive. Besides, the Potency result in experiment [3], in experiment [4], in experiment [10], in experiment [11], in [15] and in experiment [17] was “inactive” throughout. For the same compound, the Potency in experiment [5] was 5.01 µM (active) and 2.99 µM (active); in experiment [6], 25.1 µM (active); in experiment [12], 11.2 µM (active). Besides, the activation in experiment [16] was 3.06% (inactive). In experiment [17], the viability change turned out to be 3.13%.
With `CCCn1c(=O)c2[nH]c(C3CCCC3)nc2n(CCCOC(=O)c2ccc(S(=O)(=O)F)cc2)c1=O`, the Potency entry in experiment [1], in [3], in experiment [4], in experiment [5], in experiment [9] and in [10] was “inactive” each time. In addition, the Potency result in experiment [11], in [15], in [13] and in [17] was “inactive” in each case. Besides, the compound was classed as inactive in experiment [2], in experiment [7], in [8] and in experiment [14]. The activation in experiment [16] is -5.75% (inactive). The viability change in experiment [17] was -2.37%.
For the compound `COc1ccc2c(c1)C13CCCCC1C(C2)N(C)CC3` (stereo unspecified), the Potency result in [1], in experiment [3], in experiment [4], in experiment [5], in experiment [6] and in experiment [9] was “inactive” each time. The Potency result in experiment [10], in [11], in experiment [15], in experiment [13] and in experiment [17] was “inactive” throughout. Besides, the outcome in experiment [2], in experiment [7], in [8], in [18] and in experiment [14] was inactive. The activation in [16] is 1.06% (inactive). Moreover, the viability change in [17] was found to be 4.34%.
On to `CC(N)Cc1c[nH]c2ccc(O)cc12` (stereo unspecified), for which the Potency entry in experiment [1], in experiment [3], in experiment [4], in [5], in experiment [9] and in [10] was “inactive” in each case. Also, the Potency entry in [15], in experiment [13] and in experiment [17] was “inactive” in each case. Moreover, the outcome in experiment [2], in [7], in experiment [8], in experiment [18] and in [14] was inactive. Further, in experiment [16], the activation was 1.38% (inactive). Moreover, in [17], the viability change was -2.01%.
